# In PubChem BioAssay (NCATS):
# Results filed as inconclusive are left out. Where a call stands in place of a potency, no number is given. Active and inactive are the calls of the source. Unless noted, calls follow the shape of the dose curve; as a rule, active = well fitted curve in the direction sought with a large enough effect; inconclusive = small, poorly fitted or top-dose-only effect, or another doubt; inactive = no such curve, though single readings can be large; an effect the other way counts as inactive or inconclusive. Where a SMILES comes first, the peptide text is derived from it. [ ]: non-standard residue; d: D form. pGlu = O=C1CC[C@@H](C(=O)O)N1; Thz = O=C(O)[C@@H]1CSCN1
# Experiments:
# [1] = target: ATP-dependent 6-phosphofructokinase (Trypanosoma brucei brucei) (UniProt O15648); assay: qHTS Assay to Find Inhibitors of T. brucei phosphofructokinase: hit validation (AID 492961);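 also: luminescence reports ADP formed as PFK phosphorylates fructose-6-phosphate with ATP; series mostly up to about 51 µM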
# How it was run: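 ADP-Glo luminescence read-out of ADP formed by 1.25 nM PFK from 0.1 mM ATP and 0.5 mM F6P (TEA pH 8.0, 45 min, RT). Compounds titrated; activity normalized to no-enzyme and full-enzyme controls.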
# [2] = Validation screen for small molecules that induce genotoxicity in human embryonic kidney (HEK293T) cells expressing luciferase-tagged ELG1 (AID 493106)
# How it was run: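 HEK293T cells expressing luciferase-tagged ELG1 were exposed to compound or DMSO vehicle for 16 hr at 37 °C, 5% CO2. Genotoxic stress raises ELG1 levels, so increased luciferase signal after ONE-Glo addition and 30 min at room temperature marks hits.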
# [3] = target: ATPase family AAA domain-containing protein 5 (Homo sapiens) (UniProt Q96QE3); assay: Validation screen for small molecules that inhibit ELG1-dependent DNA repair in human embryonic kidney (HEK293T) cells expressing luciferase-tagged ELG1 (AID 493107);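 also: cells co-treated with the DNA-damaging agent 5-fluorouridine alongside compound; series mostly up to about 46 µM; inhibitors lower the ELG1-luciferase luminescence signal; nearly all actives have a fitted effect of over 70% in size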
# How it was run: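 HEK293T cells expressing luciferase-tagged ELG1 were co-treated with 5-fluorouridine and compound or DMSO for 16 hr at 37 °C, 5% CO2. Luciferase activity was then read with ONE-Glo after 30 min at room temperature; suppressed signal indicates blocked ELG1 function.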
# [4] = target: Thyrotropin-releasing hormone receptor (Homo sapiens) (UniProt P34981); assay: qHTS for Small Molecule Agonists and Allosteric Enhancers of Human TRH Receptor: Validation Screen for Agonists (AID 493127;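 active = calcium activation more than 3 SD above the typical response in the agonist read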;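 also: intracellular calcium rise by fluo-8 fluorescence before TRH EC20 addition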); details: TRH receptor agonist cell assay; at 2 µM; stronger effect = higher value
# How it was run: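 TRHR-expressing cells were plated overnight in serum-containing medium, then loaded with fluo-8 calcium dye at room temperature for 30 min–1.5 h. After a 10 s baseline, compound was pin-transferred and calcium fluorescence (ex 480/em 530) read kinetically for agonist response.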
# [5] = qHTS for Inhibitors of Cell Surface uPA Generation: Validation Assay (AID 493164);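 also: RAW 264.7 macrophage cells exposed to compound for 18 h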
# How it was run: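 RAW 264.7, 4000 cells/well, o/n plating; cpd 7-pt 1:5 dilution 2.45 nM–38.3 uM final; 18 h, 37 C/5% CO2; ATP-Lite, 5 s luminescence exposure.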
# [6] = target: Galactokinase (Homo sapiens) (UniProt P51570); assay: qHTS Validation Assay for Inhibitors of Human Galactokinase (GALK) (AID 493189)
# How it was run: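 Luminescence from leftover ATP (Kinase-Glo Plus, 10 min) served as read-out after a 1 h room-temperature reaction of 5 nM GALK, 100 uM galactose and 35 uM ATP at pH8.0.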
# [7] = Validation screen for small molecules that induce DNA re-replication in SW480 colon adenocarcinoma cells (AID 504364); also: potency is read from the fitted curve at half-maximal effect
# How it was run: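 SW480 cells seeded at 250 per well were exposed to compound or DMSO for 48 hr at 37 C, 5% CO2, then stained with Hoechst for 40 min. DNA content per nucleus was imaged (405 nm ex, 500-530 nm em).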
# [8] = target: Phosphoglycerate kinase, glycosomal (Trypanosoma brucei brucei) (UniProt P07378); assay: qHTS Validation Assay to Find Inhibitors of Phosphoglycerate Kinase (AID 504547)
# How it was run: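 Inhibition of the enzyme is judged by a Kinase-Glo Plus luminescent signal following a one-hour incubation at room temperature. Because 1,3-BPG is unstable, it is made in situ by GAPDH at 100nM final; no-PGK wells define the baseline.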
# [9] = Nrf2 qHTS screen for inhibitors: Validation (AID 493153; active = well fitted inhibition curve with a large enough effect in the main read-out, with a control signal flat, not every such curve was filed as active); details: Potency: luciferase luminescence; viability change: measured here: cytotoxicity max response
# How it was run: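 A549 cells carrying an ARE-driven firefly luciferase reporter, in 5% FBS OPTI-MEM, were treated with compounds in concentration-response for 18-24 h at 37°C. Viability was read by CellTiter-Fluor fluorescence, then Nrf2 activity by luciferase luminescence.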
# [10] = target: Peptidyl-prolyl cis-trans isomerase NIMA-interacting 1 (Homo sapiens) (UniProt Q13526); assay: qHTS Validation Assay to Find Inhibitors of Pin1 (AID 504536; active = well fitted inhibition curve with a large enough effect in the polarisation, with a control signal flat, not every such curve was filed as active; the % refers to the polarisation)
# How it was run: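 Fluorescence polarization competition: compounds (titration) displace HiFluor-488-labeled Pin1-1b peptide from Pin1 (0.3 uM final) in pH 7.5 HEPES buffer with DTT, 10 min at room temperature; %Activity normalized to no-enzyme wells, curves fitted.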
# Chain of Thyrotropin-releasing hormone receptor (Homo sapiens) (P34981 whole entry, looked up): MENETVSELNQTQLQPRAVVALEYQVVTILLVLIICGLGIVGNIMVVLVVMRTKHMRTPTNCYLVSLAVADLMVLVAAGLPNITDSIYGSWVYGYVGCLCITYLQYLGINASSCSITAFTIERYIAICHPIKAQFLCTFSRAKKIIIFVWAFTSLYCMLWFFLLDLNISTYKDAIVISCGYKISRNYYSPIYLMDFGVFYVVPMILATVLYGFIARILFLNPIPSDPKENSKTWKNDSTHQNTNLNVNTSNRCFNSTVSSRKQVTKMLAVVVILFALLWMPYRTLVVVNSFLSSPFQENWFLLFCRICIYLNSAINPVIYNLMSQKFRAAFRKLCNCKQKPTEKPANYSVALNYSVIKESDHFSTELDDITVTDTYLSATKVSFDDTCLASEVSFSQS
# Chain of Phosphoglycerate kinase, glycosomal (Trypanosoma brucei brucei) (P07378 whole entry, looked up): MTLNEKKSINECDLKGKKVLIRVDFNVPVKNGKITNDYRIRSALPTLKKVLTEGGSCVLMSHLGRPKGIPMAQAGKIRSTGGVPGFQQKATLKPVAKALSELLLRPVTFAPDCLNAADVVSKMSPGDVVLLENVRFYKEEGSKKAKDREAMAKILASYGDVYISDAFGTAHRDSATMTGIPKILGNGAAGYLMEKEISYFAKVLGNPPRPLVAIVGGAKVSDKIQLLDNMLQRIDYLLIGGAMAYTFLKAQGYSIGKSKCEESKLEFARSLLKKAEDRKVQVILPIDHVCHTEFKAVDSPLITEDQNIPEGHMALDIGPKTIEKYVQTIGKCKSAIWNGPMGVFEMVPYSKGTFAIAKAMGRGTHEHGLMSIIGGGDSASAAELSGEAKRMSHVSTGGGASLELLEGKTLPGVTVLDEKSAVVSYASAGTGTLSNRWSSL
# Chain of ATPase family AAA domain-containing protein 5 (Homo sapiens) (Q96QE3 whole entry, looked up, the tested form may be a part): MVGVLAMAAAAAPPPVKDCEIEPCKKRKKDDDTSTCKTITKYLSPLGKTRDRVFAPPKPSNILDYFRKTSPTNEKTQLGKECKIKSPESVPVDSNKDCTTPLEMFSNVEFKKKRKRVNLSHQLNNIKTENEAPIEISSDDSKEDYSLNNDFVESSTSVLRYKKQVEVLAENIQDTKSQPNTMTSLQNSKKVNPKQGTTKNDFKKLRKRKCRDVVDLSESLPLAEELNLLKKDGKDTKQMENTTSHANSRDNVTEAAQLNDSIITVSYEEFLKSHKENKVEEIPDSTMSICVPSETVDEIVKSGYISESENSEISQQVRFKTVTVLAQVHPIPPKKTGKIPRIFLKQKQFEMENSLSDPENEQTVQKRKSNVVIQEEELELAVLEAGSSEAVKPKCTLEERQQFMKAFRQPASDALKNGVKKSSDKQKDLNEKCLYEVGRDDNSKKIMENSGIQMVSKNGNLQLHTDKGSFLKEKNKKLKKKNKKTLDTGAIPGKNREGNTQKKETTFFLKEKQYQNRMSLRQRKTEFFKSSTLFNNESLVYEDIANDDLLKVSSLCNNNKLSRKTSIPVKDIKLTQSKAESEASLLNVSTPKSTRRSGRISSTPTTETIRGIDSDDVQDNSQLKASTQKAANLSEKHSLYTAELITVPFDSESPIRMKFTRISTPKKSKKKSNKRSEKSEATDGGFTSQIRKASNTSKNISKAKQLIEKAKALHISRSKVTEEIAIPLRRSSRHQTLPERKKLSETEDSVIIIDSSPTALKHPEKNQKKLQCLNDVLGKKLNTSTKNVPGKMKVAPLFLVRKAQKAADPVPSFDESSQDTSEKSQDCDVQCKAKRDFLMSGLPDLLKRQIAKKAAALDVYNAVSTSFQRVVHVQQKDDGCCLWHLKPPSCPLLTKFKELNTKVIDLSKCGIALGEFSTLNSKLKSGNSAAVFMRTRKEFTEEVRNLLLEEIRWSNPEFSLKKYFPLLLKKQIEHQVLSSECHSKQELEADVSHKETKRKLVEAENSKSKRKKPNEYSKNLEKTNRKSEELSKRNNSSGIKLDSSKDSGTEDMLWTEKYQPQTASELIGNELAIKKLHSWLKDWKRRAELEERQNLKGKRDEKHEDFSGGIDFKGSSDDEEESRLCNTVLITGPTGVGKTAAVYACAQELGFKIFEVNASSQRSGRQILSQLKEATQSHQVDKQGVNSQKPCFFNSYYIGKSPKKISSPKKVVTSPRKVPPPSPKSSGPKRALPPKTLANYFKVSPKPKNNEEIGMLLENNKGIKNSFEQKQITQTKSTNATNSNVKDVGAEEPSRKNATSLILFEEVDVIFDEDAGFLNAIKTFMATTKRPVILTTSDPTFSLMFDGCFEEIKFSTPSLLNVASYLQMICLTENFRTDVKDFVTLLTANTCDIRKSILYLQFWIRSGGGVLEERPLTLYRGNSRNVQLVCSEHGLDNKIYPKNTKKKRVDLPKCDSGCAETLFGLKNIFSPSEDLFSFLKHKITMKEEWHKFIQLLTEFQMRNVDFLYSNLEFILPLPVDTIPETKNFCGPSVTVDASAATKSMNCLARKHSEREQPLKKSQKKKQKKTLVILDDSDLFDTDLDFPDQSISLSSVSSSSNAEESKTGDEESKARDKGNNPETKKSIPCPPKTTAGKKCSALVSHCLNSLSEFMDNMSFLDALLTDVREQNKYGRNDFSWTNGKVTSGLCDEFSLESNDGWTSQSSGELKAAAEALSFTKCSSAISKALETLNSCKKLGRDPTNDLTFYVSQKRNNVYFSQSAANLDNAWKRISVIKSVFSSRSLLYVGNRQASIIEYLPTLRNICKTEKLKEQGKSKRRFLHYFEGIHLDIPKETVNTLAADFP
# Chain of ATP-dependent 6-phosphofructokinase (Trypanosoma brucei brucei) (O15648 whole entry, looked up): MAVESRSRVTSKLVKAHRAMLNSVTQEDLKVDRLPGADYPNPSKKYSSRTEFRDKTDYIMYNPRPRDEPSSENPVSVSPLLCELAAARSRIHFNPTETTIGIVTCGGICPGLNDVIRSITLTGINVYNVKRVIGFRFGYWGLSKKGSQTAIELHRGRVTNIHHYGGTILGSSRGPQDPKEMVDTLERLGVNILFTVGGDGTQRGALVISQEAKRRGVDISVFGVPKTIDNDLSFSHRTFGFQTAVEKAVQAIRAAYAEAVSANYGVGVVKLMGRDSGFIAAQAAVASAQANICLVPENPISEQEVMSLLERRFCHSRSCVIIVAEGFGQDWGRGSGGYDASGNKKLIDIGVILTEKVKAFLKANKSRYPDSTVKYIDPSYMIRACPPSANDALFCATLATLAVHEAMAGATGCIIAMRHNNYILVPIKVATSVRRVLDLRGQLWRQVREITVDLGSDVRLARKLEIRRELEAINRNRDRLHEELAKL
# Chain of Peptidyl-prolyl cis-trans isomerase NIMA-interacting 1 (Homo sapiens) (Q13526 whole entry, looked up): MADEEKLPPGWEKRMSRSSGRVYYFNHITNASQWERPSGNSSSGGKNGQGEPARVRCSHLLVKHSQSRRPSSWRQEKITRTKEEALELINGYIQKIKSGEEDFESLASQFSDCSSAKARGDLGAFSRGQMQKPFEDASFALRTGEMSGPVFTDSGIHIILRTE
# Chain of Galactokinase (Homo sapiens) (P51570 whole entry, looked up): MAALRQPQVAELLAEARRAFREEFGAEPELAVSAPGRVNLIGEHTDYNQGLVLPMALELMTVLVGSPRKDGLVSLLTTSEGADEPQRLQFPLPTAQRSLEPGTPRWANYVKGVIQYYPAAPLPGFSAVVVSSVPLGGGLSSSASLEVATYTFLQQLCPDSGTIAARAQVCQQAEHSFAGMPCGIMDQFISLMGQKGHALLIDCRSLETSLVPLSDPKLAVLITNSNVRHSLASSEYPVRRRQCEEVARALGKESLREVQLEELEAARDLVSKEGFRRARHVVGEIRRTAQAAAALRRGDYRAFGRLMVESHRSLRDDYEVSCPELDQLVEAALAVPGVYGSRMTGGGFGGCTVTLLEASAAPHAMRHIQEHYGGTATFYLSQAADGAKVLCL
compound,measurement,setting,value
CCCCCCCCCCCCCCCCCC(=O)O,outcome,[1],inactive
CCCCCCCCCCCC(=O)[O][Sn]([CH2]CCC)([CH2]CCC)[O]C(=O)CCCCCCCCCCC,outcome,[1],inactive
COc1ccc(-c2cc(=S)ss2)cc1,outcome,[1],inactive
COc1cc(/C=C/C(=O)N2CCN(CC(=O)N3CCCC3)CC2)cc(OC)c1OC,outcome,[1],inactive
NC(=O)C(c1ccccc1)(c1ccccc1)[C@@H]1CCN(CCc2ccc3c(c2)CCO3)C1,outcome,[1],inactive
O=C1CN(/N=C/c2ccc([N+](=O)[O-])o2)C(=O)N1,outcome,[1],inactive
c1ccc2sc(SSc3nc4ccccc4s3)nc2c1,outcome,[1],inactive
O=C1CC[C@@H](C(=O)N2CSC[C@H]2C(=O)O)N1 ([pGlu]-[Thz]-OH),outcome,[1],inactive
Cc1ccc(O)c(-n2nc3ccccc3n2)c1,outcome,[1],inactive
CCOC(=O)c1ccccc1O,outcome,[1],inactive
C=C(Nc1ccc(OCC)cc1)Nc1ccc(OCC)cc1,outcome,[1],inactive
Cc1ccc(C(=O)c2ccc(CC(=O)O)n2C)cc1,outcome,[1],inactive
C[S+](CC[C@H](N)C(=O)O)C[C@H]1O[C@@H](n2cnc3c(N)ncnc32)[C@H](O)[C@@H]1O (some centres undefined),outcome,[1],inactive
COc1cc2c3cc1Oc1cc(ccc1O)C[C@@H]1c4c(cc(OC)c(O)c4Oc4ccc(cc4)C[C@@H]3N(C)CC2)CC[N+]1(C)C,outcome,[1],inactive
CC1(C)C[C@@H]1C(=O)N/C(=C\CCCCSC[C@H](N)C(=O)O)C(=O)O,outcome,[1],inactive
Cc1nc2ccccc2n1Cc1ccc(Cl)cc1,outcome,[1],inactive
O=C(/C=C/c1ccccc1)NCCO,outcome,[1],inactive
O=C(Nc1ccc(C(=O)O)c(O)c1)c1ccccc1,outcome,[1],inactive
O=C(O)[C@H](CC(=O)N1C[C@H]2CCCC[C@H]2C1)Cc1ccccc1,outcome,[1],inactive
CCCOC(=O)c1ccc(O)cc1,outcome,[1],inactive
C=CCN1C(=O)C(CC(C)C)NC1=S (centres undefined),outcome,[1],inactive
CCCCCCCCCCCCCCCC(=O)OC(C)C,outcome,[1],inactive
Cc1[nH]cnc1CN1CCc2c(c3ccccc3n2C)C1=O,outcome,[1],inactive
CCCC(=O)OC[C@@H](OC(=O)CCC)[C@@H](OC(=O)CCC)[C@H](Cn1c2nc(=O)[nH]c(=O)c-2nc2cc(C)c(C)cc21)OC(=O)CCC,outcome,[1],inactive
O=C1CN(/N=C/c2ccc(-c3ccc([N+](=O)[O-])cc3)o2)C(=O)N1,outcome,[1],inactive
CCCCC[C@H](O)/C=C/[C@@H]1[C@@H](C/C=C\CCCC(=O)O)[C@@H](O)C[C@H]1O,outcome,[1],inactive
Nc1c(CC(=O)O)cccc1C(=O)c1ccc(Br)cc1,outcome,[1],inactive
CC1(C)S[C@@H]2[C@H](NC(=O)[C@H](NC(=O)N3CCN(S(C)(=O)=O)C3=O)c3ccccc3)C(=O)N2[C@H]1C(=O)O,outcome,[1],inactive
Cc1c(Nc2ncccc2C(=O)O)cccc1C(F)(F)F,outcome,[1],inactive
O=C(O)Cc1ccc(-c2ccccc2)cc1,outcome,[1],inactive
O=C(CCN1CCN(CCO)CC1)N1c2ccccc2Sc2ccc(C(F)(F)F)cc21,outcome,[1],inactive
c1ccc2sc(SN3CCOCC3)nc2c1,outcome,[1],inactive
O=C(OCc1ccccc1)c1ccccc1,outcome,[1],inactive
Nc1ccc(C(=O)O)c(O)c1,outcome,[1],inactive
O=C(O)[C@H](O)[C@@H](O)[C@H](O)[C@H](O)CO,outcome,[1],inactive
CN1CCN(c2cc3c(nn2)Oc2ccccc2N3C)CC1,outcome,[1],inactive
CCCSc1ccc2nc(NC(=O)OC)[nH]c2c1,outcome,[1],inactive
Cc1cc(O)c2ccccc2c1O,outcome,[1],inactive
CCCCCCOc1ccccc1C(N)=O,outcome,[1],inactive
CCCCCCCCCCCCCCCCCC(=O)OC(CC(=O)O)C[N+](C)(C)C (centres undefined),Potency,[2],inactive
same,Potency,[3],inactive
same,activation,[4],-0.5% (inactive)
same,outcome,[5],inactive
same,Potency,[6],inactive
same,Potency,[7],11.6 µM (active)
same,Potency,[8],inactive
NCCCCC(=O)O,Potency,[2],inactive
same,Potency,[3],inactive
same,activation,[4],-0.25% (inactive)
same,Potency,[9],inactive
same,viability change,[9],11.5%
same,outcome,[5],inactive
same,Potency,[7],inactive
same,Potency,[10],inactive
same,Potency,[8],inactive
NC(N)=NC(=O)c1nc(Cl)c(N2CCCCCC2)nc1N,Potency,[2],inactive
same,Potency,[3],inactive
same,activation,[4],3.31% (inactive)
same,outcome,[5],inactive
same,Potency,[10],inactive
same,Potency,[8],inactive
CC(=O)N[C@H](C(=O)O)C(C)(C)SN=O,Potency,[2],inactive
same,Potency,[3],inactive
same,activation,[4],0.812% (inactive)
same,Potency,[9],inactive
same,viability change,[9],-5%
same,outcome,[5],inactive
same,Potency,[7],inactive
same,Potency,[10],inactive
same,Potency,[8],inactive
Cn1c(=O)c2[nH]c(-c3ccccc3)nc2n(C)c1=O,Potency,[2],inactive
same,Potency,[3],inactive
same,activation,[4],0.875% (inactive)
same,outcome,[5],inactive
same,Potency,[7],inactive
same,Potency,[10],inactive
same,Potency,[8],inactive
CN1CCc2cc(O)c(O)cc2C(c2ccccc2)C1 (centres undefined),Potency,[2],inactive
same,Potency,[3],inactive
same,activation,[4],-0.188% (inactive)
same,outcome,[5],inactive
same,Potency,[6],inactive
same,Potency,[7],inactive
same,Potency,[10],inactive
same,Potency,[8],inactive
COc1ccccc1CNCCCCCCNCCCCCCCCNCCCCCCNCc1ccccc1OC,Potency,[2],inactive
same,Potency,[3],inactive
same,activation,[4],0.938% (inactive)
same,outcome,[5],inactive
same,Potency,[6],inactive
same,Potency,[7],inactive
same,Potency,[10],inactive
same,Potency,[8],inactive
CCCCCC(O)c1cccc(OCc2ccc3ccccc3n2)c1 (centres undefined),Potency,[2],inactive
same,Potency,[3],inactive
same,activation,[4],-5.62% (inactive)
same,outcome,[5],inactive
same,Potency,[6],inactive
same,Potency,[7],inactive
same,Potency,[8],inactive
CCCN(CC1CC1)c1nc(C)nc(Nc2c(Cl)cc(Cl)cc2Cl)c1Cl,Potency,[2],inactive
same,Potency,[3],inactive
same,activation,[4],-7.44% (inactive)
same,outcome,[5],inactive
same,Potency,[6],inactive
same,Potency,[7],inactive
same,Potency,[10],inactive
same,Potency,[8],inactive
O=C(O)CC1CCCc2ccccc2C1O (centres undefined),Potency,[2],inactive
same,Potency,[3],inactive
same,activation,[4],0.625% (inactive)
same,Potency,[9],inactive
same,viability change,[9],2.15%
same,outcome,[5],inactive
same,Potency,[7],inactive
same,Potency,[10],inactive
same,Potency,[8],inactive
COc1cc(C(O)CO)ccc1OS(=O)(=O)O (centres undefined),Potency,[2],inactive
same,Potency,[3],inactive
same,activation,[4],-2.69% (inactive)
same,Potency,[9],inactive
same,viability change,[9],-9.03%
same,outcome,[5],inactive
same,Potency,[7],inactive
same,Potency,[10],inactive
Clc1ccc(N2CCN(Cc3c[nH]c4ncccc34)CC2)cc1,Potency,[2],inactive
same,Potency,[3],inactive
same,activation,[4],2.19% (inactive)
same,Potency,[9],inactive
same,viability change,[9],-2.66%
same,outcome,[5],inactive
same,Potency,[7],inactive
same,Potency,[8],inactive
OCC1O[C@H](O)C(Cl)C(O)C1O (some centres undefined),Potency,[2],inactive
same,Potency,[3],inactive
same,activation,[4],0.688% (inactive)
same,outcome,[5],inactive
same,Potency,[6],inactive
same,Potency,[7],inactive
same,Potency,[10],inactive
same,Potency,[8],inactive
O=c1[nH]c2cc(C(F)(F)F)ccc2n1-c1cc(C(F)(F)F)ccc1O,Potency,[2],inactive
same,Potency,[3],inactive
same,activation,[4],1.88% (inactive)
same,Potency,[9],inactive
same,viability change,[9],-2.14%
same,outcome,[5],inactive
same,Potency,[7],inactive
same,Potency,[8],inactive
